Our source for the INHIBITION values is ChEMBL document CHEMBL4513216, “Probing the Open Global Health Chemical Diversity Library for Multistage-Active Starting Points for Next-Generation Antimalarials” (ACS Infect Dis, 2020).

Screen size: about 69,000 compounds; about 8,600 (12%) showed an effect of 50% or more. The entries come from a sample that favours strong results as a whole.

In the test the test system is Plasmodium berghei. Put plainly: Screen against P. berghei liver stage (PbLuc), transformed with Luciferase, at 10uM. The following applies: tested at 10 uM. The class given is functional, HepG2.
As for `FC(F)(F)c1ccnc(N2C[C@H]3CCN(c4cccnc4)C[C@H]3C2)n1`, the INHIBITION was 5.96%.

With `CC(CC(=O)NCCCn1cccn1)c1cccnc1` (stereo not given), the INHIBITION is reported as 15.7%.

In the case of `O=C(c1ccncc1)N1CCOC2(COCCN(c3cncnc3)C2)C1` (stereo not given), the INHIBITION is recorded as 37.8%.

For the molecule `NC(=O)NCCC(=O)NCc1nn(-c2ccccc2)c2c1CCC2`, the INHIBITION is 15.115%.

For the molecule `C[C@@H]1CN(Cc2nc(Cc3ccccc3F)no2)C[C@H](C)O1`, the INHIBITION is reported as 3.93%.

Take `CSc1nccc(N2CCC(NCc3ccc4c(c3)OCO4)CC2)n1`: the INHIBITION was found to be 57.4%.

Consider `O=C(CO[C@@H]1CC[C@H]2[C@H]1OCCN2CC1CCOCC1)N1CCCC1`, for which the INHIBITION is on record as 11.9%.

On to `O=C1NCC2(CCCN(Cc3ccc(F)cc3)C2)Oc2ccccc21` (stereo not given), for which the INHIBITION amounted to 46%.

With `Cc1csc2c(N3CCC(NCCCc4ccncc4)CC3)ncnc12`, the INHIBITION was found to be 43.5%.

In the case of `CN(C)C(=O)N1C[C@@H]2COC[C@]2(c2nnc(C3CC3)o2)C1`, the INHIBITION came out at 54.7%.

Consider `Cc1ccccc1CN(C)C(C(N)=O)c1ccccc1` (stereo not given), for which the INHIBITION is given as 43.1%.

For `CN1CC(=O)N(c2ccccc2)CC12CCN(C(=O)c1ccnnc1)C2` (stereo not given), the INHIBITION was determined as -7.29%.

Consider `CC(=O)NCC1(COc2cnccn2)C[C@@H](O)[C@@H](O)C1` (stereo not given in full), for which the INHIBITION is -3.52%.

Turning to `FC(F)CNc1cnc(C2CCCN2)cn1` (stereo not given), the INHIBITION worked out at 5.15%.

On to `COc1ccc(C)cc1NC(=O)C1CSc2ncc(C)c(=O)n2C1` (stereo not given), for which the INHIBITION was 5.36%.

Take `Cc1cc(-c2cnc(NCc3cccnc3)nc2C(C)C)on1`: the INHIBITION is recorded as 69.4%.

Regarding `Cc1c[nH]c(CN2CCCCC2CCn2ccnc2C)c(C)c1=O` (stereo not given), the INHIBITION is 53.9%.

For `O=C(Nc1ccnc(OC2CCOC2)c1)c1ccccc1Cl` (stereo not given), the INHIBITION is reported as 65.3%.

`Brc1cc(CNCc2nnc3n2CCC3)cs1`: the INHIBITION was 13.9%.

For the molecule `CN(Cc1ccccc1)C(=O)CN1CCCCC1Cn1cncn1` (stereo not given), the INHIBITION is given as 25.6%.

Consider `O=C(CCc1ccsc1)N1CCC(Nc2cccnn2)CC1`, for which the INHIBITION is recorded as 25.1%.

As to `O=C(C1CCOCC1)N1CCOCC(Cc2ncccn2)C1` (stereo not given), the INHIBITION amounted to 19.3%.

`CN1Cc2[nH]nc(COCC3CC3)c2C1`: the INHIBITION is -44.9%.

For `COc1cc(C(=O)N2CCC(O)(CN3CCOCC3)C(C)(C)C2)ccn1` (stereo not given), the INHIBITION was determined as 7.93%.

For the molecule `Cn1nc(C2CCCN(Cc3cc(F)ccc3F)C2)c2nccnc21` (stereo not given), the INHIBITION is reported as 40%.

On to `CCCOCC(=O)NC1CCc2nc(C)cn2C1` (stereo not given), for which the INHIBITION was found to be 1.58%.

On to `NC(=O)NC(=O)CCSCc1cc(F)cc2cccnc12`, for which the INHIBITION is listed as -28.9%.

In the case of `O=C1CC[C@H]2CN(Cc3ccc(Cl)s3)CC[C@H]2N1CCc1c[nH]cn1`, the INHIBITION is 78.5%.

Take `O=C(NCc1cc[nH]n1)NC1CCCN(c2ncccn2)C1` (stereo not given): the INHIBITION is -0.79%.

Take `CCCc1noc(CCC(=O)N2CCCC2c2ccc(OC)cc2)n1` (stereo not given): the INHIBITION is given as 0.914%.
